Data reported in PubChem BioAssay.
Inconclusive results are not listed. Active and inactive are the calls of the source.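 Rule for the calls, unless noted: active = inhibition above the screen-wide mean plus 3 SD, about 51%; inactive = the rest.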

Legend:
[1] = rapamycin-like changes in RPL19A-GFP expression – cell-based, S. cerevisiae, multiplex flow cytometry, primary screen (AID 1862; in the data active = percent of DMSO control GFP below about 86%;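 note: lower values mimic rapamycin by blocking the RPL19A rise seen in DMSO cells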); details: S. cerevisiae RPL19A-GFP strain, flow cytometry fluorescence, 3 h; at 10 µM; stronger effect = lower value
[2] = TOR pathway GLN3 branch reporter MEP2-GFP changes – S. cerevisiae, multiplex flow cytometry, primary screen (AID 1867;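 active = GFP response, as percent of the DMSO control, above the screen-wide mean plus 3 SD, about 139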;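 note: median GFP channel fluorescence of barcode-gated MEP2-GFP cells measured by flow cytometry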); details: S. cerevisiae MEP2-GFP strain, 3 h, at 10 µM, stronger effect = higher value, 100% means same as DMSO wells
[3] = TOR pathway RTG branch CIT2 reporter changes – S. cerevisiae, GFP fusion, multiplex flow cytometry, primary screen (AID 1870;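 active = percent response above a set limit, the screen-wide mean plus 3 SD, cut at about 130% in these data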;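 note: barcoded CIT2-GFP strain pooled with four other GFP strains with rapamycin as positive control; median GFP fluorescence per well over plate mean of DMSO wells so 100% = DMSO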); details: S. cerevisiae CIT2-GFP expression, 3 h, at 10 µM, stronger effect = higher value
[4] = TOR pathway LAP4-GFP level changes – S. cerevisiae, multiplex flow cytometry, primary screen (AID 1873;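 active = GFP signal, as percent of the solvent control, above the screen mean plus 3 SD, about 149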); details: S. cerevisiae LAP4-GFP expression, 3 h, at 10 µM, stronger effect = higher value
[5] = yeast AGP1-GFP level changes, GLN3 branch – cell-based, multiplex flow cytometry, S. cerevisiae, primary screen (AID 1887;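 active = GFP signal above the screen-wide mean plus 3 SD, that is over about 124.5% of the solvent control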;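 note: AGP1-GFP fusion strain of S. cerevisiae within a five-strain barcoded multiplex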); details: 3 h, at 10 µM, stronger effect = higher value
[6] = reduced mouse 2C T cell binding to pMHC/ICAM-1 vesicles – MLPCN validation set, flow cytometry, LFA-1/ICAM-1 modulator project, pilot screen (AID 2523;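 active = response below a set limit, under 55% cells CD8-positive and vesicle-bound, and CD8 cells' 90th-percentile brightness under 279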;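 for vesicle binding response: mean PE anti-B7-1 fluorescence of CD8+ cells relative to row control; 100% = QL9-loaded vesicles with DMSO vehicle in the same plate row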); details: 2C mouse CD8+ T cells, at 7 µM, stronger effect = lower value; double positive events: measured here: CD8+/vesicle+ event percentage
[7] = target: Integrin beta-1 (Homo sapiens) + Integrin alpha-4 (Homo sapiens) (UniProt P13612+P05556); test: alpha4beta1 integrin LIBS antibody binding reduction – U937 cells, HUTS-21 mAb, flow cytometry, validation set, VLA-4 allosteric modulator project, pilot screen (AID 2674;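 active = inhibition above 50%, about 3 SD of the validation set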;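 note: antibody binding induced by the VLA-4 ligand LDV present at three times its Kd; 0% = LDV ligand with antibody and no compound and 100% = antibody without LDV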); details: HUTS-21 LIBS mAb binding, at 6.7 µM, stronger effect = higher value, binding induced by LDV ligand
[8] = calorie-restriction mimetic ROS inhibitors, yeast – validation compound set, pilot screen (AID 2706;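 active = superoxide response below 65% of plate, a cut near 3 SD across the whole screen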;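 note: yeast exposed to compound for one week at 30 degrees C before staining; 100% = mean of all compound wells on the same plate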); details: S. cerevisiae aging, superoxide DHE fluorescence; at 10 µM, stronger effect = lower value
[9] = target: Beta-adrenergic receptor kinase 1 (Homo sapiens) (UniProt P25098); test: GRK2 binders displacing RNA aptamer, biochemical, validation, human GRK2, bead flow cytometry (AID 488806;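 active = aptamer binding inhibition above 30%, about 3 SD of noise from non-fluorescent compounds; inactive = inhibition at or below 30%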); details: bead-bound GRK2, FAM-aptamer displacement, at 10 µM, stronger effect = higher value
[10] = target: Beta-2 adrenergic receptor (Homo sapiens) (UniProt P07550); test: agonist-induced loss of surface beta2AR – cell-based, FAP fluorogen, flow cytometry, validation set, pilot screen (AID 504459;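 active = percent response above 42, roughly 3 SD of non-fluorescent test compounds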;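 note: agonist-driven loss of surface beta2AR via internalization measured by FAP dye flow cytometry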); details: Am2.2-beta2AR cells, at 10 µM, stronger effect = higher value
[11] = target: AP-2 complex subunit beta (Homo sapiens) (UniProt P63010); test: beta-arrestin/AP2 interaction blockers – biochemical, validation set, GST-AP2 beads, flow cytometry, pilot screen (AID 504541;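 active = inhibition above 54%, about 3 SD of non-fluorescent compounds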;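 note: AP2 carries R879A mutation and is captured from E. coli lysate; bead-bound FITC arrestin peptide fluorescence measuring arrestin peptide binding to AP2; 0% = DMSO wells and 100% = excess unlabeled arrestin peptide control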); details: FITC arrestin peptide, at 10 µM, stronger effect = higher value, AP2 beta2 appendage fragment, R879A mutant
[12] = cytosolic pH regulators acting via V-ATPase – S. cerevisiae, pHLuorin, HTS validation (AID 504600; in the data active = response above about 15%;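 note: plate controls were DMSO for no effect and reference compound for full effect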); details: V-ATPase proton transport, at 10 µM, stronger effect = higher value
[13] = test system: anti-desmoglein-3 scFv antibody binding to human DSG3; test: blockers of pathogenic pemphigus antibody–desmoglein-3 binding – biochemical, validation compound set, bead-based, flow cytometry, pilot screen (AID 588368;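 active = binding below the plate cutoff, the plate median minus 3 SD, with a reading above zero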;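 note: signal is the median channel fluorescence of bead-bound GFP antibody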); details: Protein G beads, DSG3-Fc, scFv-GFP binding, at 10 µM, stronger effect = lower value
[14] = Nile Red efflux blockade in pump-expressing yeast – validation compound set, multiplex, phenotypic, pilot screen (AID 588506;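 active = efflux inhibition above 0.42, the validation set average plus 4 SD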;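 note: Nile Red retained in cells so higher fluorescence means more efflux inhibition; 0 = negative control wells and 1 = enniatin B 25 µM full block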); details: S. cerevisiae pump-expressing triplex, Nile Red efflux flow cytometry; at 10 µM; stronger effect = higher value; the pumps come from Candida albicans
[15] = target: ATP-binding cassette sub-family B member 6 (Homo sapiens) (UniProt Q9NP58); test: blockers of ABCB6-driven porphyrin uptake – K562-ABCB6 cells, flow cytometry, validation set, pilot screen (AID 588550); details: K562-ABCB6 porphyrin accumulation, 1 h, at 10 µM, stronger effect = higher value;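 note: 0% = DMSO wells and 100% = benzethonium chloride 70 µM positive control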
[16] = AML differentiation inducers, ER-HoxA9 marrow cells – cell-based, GFP/MAC1 double positive, flow cytometry, validation set, primary screen (AID 588685;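 active = differentiation response of at least 50%, scaled between solvent and reference control, from cells with both markers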;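 note: compound exposure lasts four days before antibody staining and flow analysis; 0% = DMSO wells and 100% = 5 µM fulvestrant positive control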); details: stronger effect = higher value, normalized: vehicle 0, fulvestrant 100

ATP-binding cassette sub-family B member 6 (Homo sapiens), sequence (Q9NP58 whole entry, looked up): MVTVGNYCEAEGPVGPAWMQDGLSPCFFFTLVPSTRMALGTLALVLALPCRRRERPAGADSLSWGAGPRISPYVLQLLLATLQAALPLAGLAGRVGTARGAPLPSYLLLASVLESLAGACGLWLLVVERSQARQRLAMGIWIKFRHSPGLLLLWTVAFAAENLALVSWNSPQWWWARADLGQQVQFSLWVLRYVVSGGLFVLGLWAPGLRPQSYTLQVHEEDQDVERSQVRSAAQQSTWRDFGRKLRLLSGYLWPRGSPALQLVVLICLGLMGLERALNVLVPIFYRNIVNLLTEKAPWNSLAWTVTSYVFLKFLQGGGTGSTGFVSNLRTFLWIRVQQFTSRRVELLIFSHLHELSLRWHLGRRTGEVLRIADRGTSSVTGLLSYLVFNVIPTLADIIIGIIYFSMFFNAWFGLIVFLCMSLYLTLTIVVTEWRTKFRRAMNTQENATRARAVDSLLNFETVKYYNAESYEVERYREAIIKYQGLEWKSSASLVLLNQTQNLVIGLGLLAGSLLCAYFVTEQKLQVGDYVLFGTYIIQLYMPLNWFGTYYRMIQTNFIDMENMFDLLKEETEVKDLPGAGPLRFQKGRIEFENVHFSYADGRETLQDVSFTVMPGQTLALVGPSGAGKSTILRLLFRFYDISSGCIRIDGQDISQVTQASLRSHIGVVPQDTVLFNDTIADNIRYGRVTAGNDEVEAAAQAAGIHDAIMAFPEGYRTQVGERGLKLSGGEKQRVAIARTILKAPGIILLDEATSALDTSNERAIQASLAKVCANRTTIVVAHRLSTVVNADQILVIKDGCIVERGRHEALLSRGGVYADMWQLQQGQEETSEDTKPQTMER
Integrin beta-1 (Homo sapiens) + Integrin alpha-4 (Homo sapiens), sequence (P05556 whole entry, looked up): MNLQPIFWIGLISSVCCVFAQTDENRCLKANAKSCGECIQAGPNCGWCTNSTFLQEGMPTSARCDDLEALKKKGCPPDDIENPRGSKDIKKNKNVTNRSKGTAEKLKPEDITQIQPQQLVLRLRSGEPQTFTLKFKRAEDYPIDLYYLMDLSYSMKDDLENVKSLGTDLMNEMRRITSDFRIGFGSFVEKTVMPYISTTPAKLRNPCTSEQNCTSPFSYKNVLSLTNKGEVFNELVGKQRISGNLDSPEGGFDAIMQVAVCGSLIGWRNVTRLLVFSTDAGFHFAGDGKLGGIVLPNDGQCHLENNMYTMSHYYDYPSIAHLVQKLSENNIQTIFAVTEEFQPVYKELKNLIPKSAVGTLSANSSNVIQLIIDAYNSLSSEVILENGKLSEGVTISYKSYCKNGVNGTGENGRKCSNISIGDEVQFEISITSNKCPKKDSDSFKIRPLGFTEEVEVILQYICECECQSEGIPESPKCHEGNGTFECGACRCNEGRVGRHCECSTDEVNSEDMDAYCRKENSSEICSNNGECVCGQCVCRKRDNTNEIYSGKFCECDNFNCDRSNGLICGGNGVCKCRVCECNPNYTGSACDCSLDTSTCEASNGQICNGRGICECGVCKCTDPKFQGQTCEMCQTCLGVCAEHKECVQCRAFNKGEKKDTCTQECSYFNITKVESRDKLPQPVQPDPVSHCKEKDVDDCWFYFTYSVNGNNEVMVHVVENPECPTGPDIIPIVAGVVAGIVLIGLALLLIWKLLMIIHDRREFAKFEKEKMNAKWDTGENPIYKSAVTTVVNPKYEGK
Integrin beta-1 (Homo sapiens) + Integrin alpha-4 (Homo sapiens), sequence (P13612 whole entry, looked up): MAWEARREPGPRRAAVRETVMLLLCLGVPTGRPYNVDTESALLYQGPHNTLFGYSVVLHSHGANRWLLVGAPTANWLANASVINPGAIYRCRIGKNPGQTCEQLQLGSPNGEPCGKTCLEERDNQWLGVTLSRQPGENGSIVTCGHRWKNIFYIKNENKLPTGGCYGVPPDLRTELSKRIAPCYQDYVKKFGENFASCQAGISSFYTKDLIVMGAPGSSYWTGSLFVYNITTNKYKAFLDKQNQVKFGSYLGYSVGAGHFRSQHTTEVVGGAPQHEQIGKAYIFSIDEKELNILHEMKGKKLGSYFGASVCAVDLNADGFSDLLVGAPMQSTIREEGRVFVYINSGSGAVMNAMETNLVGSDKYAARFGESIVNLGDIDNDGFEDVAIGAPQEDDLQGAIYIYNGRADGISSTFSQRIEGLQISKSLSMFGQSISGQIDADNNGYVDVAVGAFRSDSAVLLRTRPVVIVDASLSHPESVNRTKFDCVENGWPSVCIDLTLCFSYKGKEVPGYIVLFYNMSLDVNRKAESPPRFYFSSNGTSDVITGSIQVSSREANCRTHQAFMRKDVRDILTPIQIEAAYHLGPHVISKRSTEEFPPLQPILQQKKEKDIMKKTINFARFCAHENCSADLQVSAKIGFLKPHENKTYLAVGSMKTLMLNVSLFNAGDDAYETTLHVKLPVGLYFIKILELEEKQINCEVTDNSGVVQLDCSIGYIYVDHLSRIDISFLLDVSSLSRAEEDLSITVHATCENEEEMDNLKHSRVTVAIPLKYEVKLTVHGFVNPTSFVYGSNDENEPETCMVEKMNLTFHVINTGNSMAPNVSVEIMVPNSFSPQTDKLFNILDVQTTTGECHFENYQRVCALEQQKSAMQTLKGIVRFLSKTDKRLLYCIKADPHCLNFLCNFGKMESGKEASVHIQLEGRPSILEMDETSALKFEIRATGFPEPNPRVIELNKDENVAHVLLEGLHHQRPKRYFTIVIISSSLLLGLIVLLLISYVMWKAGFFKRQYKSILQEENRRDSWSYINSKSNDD
AP-2 complex subunit beta (Homo sapiens), sequence (P63010 whole entry, looked up, the tested form may be a part, one chain of several): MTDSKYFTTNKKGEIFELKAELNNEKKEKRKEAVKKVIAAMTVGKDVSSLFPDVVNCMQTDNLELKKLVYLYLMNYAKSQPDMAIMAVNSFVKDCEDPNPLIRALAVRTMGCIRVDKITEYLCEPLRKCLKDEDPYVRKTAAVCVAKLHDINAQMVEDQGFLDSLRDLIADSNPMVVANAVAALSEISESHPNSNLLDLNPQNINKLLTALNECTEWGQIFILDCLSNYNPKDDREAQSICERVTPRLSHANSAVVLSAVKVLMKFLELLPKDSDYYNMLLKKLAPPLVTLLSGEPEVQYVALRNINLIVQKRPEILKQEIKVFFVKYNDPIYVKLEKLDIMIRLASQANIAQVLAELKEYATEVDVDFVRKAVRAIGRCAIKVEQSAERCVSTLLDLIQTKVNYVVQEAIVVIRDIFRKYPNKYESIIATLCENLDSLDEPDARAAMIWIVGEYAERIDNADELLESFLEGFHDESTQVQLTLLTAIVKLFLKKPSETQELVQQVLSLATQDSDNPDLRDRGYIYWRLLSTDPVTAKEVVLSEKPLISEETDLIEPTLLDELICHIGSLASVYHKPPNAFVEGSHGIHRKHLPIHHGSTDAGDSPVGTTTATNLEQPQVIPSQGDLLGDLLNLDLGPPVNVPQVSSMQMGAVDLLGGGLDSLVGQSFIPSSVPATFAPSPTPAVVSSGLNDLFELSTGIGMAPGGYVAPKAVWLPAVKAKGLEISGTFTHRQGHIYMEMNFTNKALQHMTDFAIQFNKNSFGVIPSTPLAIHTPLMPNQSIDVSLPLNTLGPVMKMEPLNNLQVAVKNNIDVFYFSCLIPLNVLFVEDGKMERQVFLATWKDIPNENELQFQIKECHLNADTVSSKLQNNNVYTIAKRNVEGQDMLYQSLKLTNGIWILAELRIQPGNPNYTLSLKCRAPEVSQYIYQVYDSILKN
Beta-2 adrenergic receptor (Homo sapiens), sequence (P07550 whole entry, looked up): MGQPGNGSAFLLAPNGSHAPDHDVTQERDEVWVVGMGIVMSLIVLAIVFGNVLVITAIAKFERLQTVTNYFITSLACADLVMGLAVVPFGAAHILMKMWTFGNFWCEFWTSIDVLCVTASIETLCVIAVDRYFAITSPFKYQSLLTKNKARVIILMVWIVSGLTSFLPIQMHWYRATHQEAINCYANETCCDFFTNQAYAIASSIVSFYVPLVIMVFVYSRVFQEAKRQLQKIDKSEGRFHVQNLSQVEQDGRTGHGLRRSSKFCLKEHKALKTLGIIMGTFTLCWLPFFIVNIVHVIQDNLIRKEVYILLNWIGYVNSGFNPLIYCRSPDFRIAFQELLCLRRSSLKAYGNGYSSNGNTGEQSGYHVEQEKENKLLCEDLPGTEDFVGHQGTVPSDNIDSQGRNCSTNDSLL
Beta-adrenergic receptor kinase 1 (Homo sapiens), sequence (P25098 whole entry, looked up): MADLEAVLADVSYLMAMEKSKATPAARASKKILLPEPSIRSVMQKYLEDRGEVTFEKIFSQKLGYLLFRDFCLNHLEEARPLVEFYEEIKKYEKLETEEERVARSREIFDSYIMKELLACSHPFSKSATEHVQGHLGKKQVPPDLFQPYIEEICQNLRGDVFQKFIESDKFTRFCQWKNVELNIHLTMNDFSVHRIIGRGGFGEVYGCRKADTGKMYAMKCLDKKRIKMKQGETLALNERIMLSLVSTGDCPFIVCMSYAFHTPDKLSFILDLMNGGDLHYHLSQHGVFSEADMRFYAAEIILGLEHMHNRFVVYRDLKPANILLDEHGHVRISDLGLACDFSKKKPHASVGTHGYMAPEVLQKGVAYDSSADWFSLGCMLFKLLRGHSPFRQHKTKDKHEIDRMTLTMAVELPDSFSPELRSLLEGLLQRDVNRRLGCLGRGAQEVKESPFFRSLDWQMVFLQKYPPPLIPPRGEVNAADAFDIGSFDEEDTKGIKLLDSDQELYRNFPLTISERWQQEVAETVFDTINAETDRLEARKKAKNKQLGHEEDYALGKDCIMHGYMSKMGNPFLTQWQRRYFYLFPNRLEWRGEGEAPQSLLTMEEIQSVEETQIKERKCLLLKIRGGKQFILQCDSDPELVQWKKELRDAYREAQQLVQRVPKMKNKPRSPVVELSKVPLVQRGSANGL

COc1ccc(-c2onc(C)c2-c2ccc(C(=O)OC(C)C)o2)c(O)c1
71.4%: double positive events [6]
inactive: percent of DMSO control GFP [1] 102% | GFP response vs DMSO [2] 109% | percent response of DMSO control [3] 93.4% | GFP response vs DMSO [4] 102% | GFP response, % of DMSO [5] 90.1% | inhibition [7] 2.93% | superoxide response (% of plate) [8] 95.6% | aptamer binding inhibition [9] -3% | inhibition [11] -6.7% | response [12] -0.7% | binding (% of control) [13] 105% | efflux inhibition (fraction of control) [14] -0.02 | inhibition [15] 5% | differentiation response [16] 13%
active: response [10] 58.6%

CCCCOc1ccc(OCCCN2CCOCC2)cc1
56%: double positive events [6]
inactive: percent of DMSO control GFP [1] 86.5% | GFP response vs DMSO [2] 136% | percent response of DMSO control [3] 104% | GFP response vs DMSO [4] 86.9% | GFP response, % of DMSO [5] 95.9% | inhibition [7] 11.3% | superoxide response (% of plate) [8] 112% | aptamer binding inhibition [9] 3% | response [10] -8.98% | inhibition [11] -2.38% | response [12] 1.62% | binding (% of control) [13] 106% | efflux inhibition (fraction of control) [14] -0.06 | inhibition [15] 11% | differentiation response [16] 4.91%

O=c1c2ccccc2nnn1Cc1cccc2ccccc12
inactive: percent of DMSO control GFP [1] 89.1% | GFP response vs DMSO [2] 105% | percent response of DMSO control [3] 103% | GFP response vs DMSO [4] 78.7% | vesicle binding response [6] 217% | inhibition [7] -13.9% | superoxide response (% of plate) [8] 103% | aptamer binding inhibition [9] 1% | response [10] -3.06% | inhibition [11] -7.09% | response [12] 3.28% | binding (% of control) [13] 99% | efflux inhibition (fraction of control) [14] -0.2 | inhibition [15] 13% | differentiation response [16] -0.82%
61%: double positive events [6]

CC/C(=C1/C(=O)CC(C)(C)C(C(=O)OC)C1=O)N1CCCC1 (centres undefined)
inactive: percent of DMSO control GFP [1] 103% | GFP response vs DMSO [2] 96.2% | percent response of DMSO control [3] 83.8% | GFP response vs DMSO [4] 83.5% | GFP response, % of DMSO [5] 88.9% | vesicle binding response [6] 174% | inhibition [7] 6.81% | aptamer binding inhibition [9] 3% | response [10] -0.83% | inhibition [11] -0.06% | response [12] 3.5% | binding (% of control) [13] 96.6% | inhibition [15] 11% | differentiation response [16] 34.5%
63%: double positive events [6]
active: efflux inhibition (fraction of control) [14] 0.99

CN(C)CCCN1c2ccccc2CCc2ccc(Cl)cc21
active: efflux inhibition (fraction of control) [14] 0.51
65%: double positive events [6]
inactive: percent of DMSO control GFP [1] 100% | GFP response vs DMSO [2] 99.7% | percent response of DMSO control [3] 101% | GFP response vs DMSO [4] 98% | GFP response, % of DMSO [5] 97.1% | inhibition [7] 12.3% | superoxide response (% of plate) [8] 97.5% | aptamer binding inhibition [9] -3% | response [10] 38.7% | inhibition [11] -2% | response [12] -7.85% | binding (% of control) [13] 112% | inhibition [15] 18% | differentiation response [16] -10.4%

CC(NCCC(c1ccccc1)c1ccccc1)c1ccccc1 (centres undefined)
64.4%: double positive events [6]
inactive: percent of DMSO control GFP [1] 92.6% | GFP response vs DMSO [2] 122% | percent response of DMSO control [3] 111% | GFP response vs DMSO [4] 68.8% | vesicle binding response [6] 167% | inhibition [7] 6.46% | superoxide response (% of plate) [8] 95.5% | aptamer binding inhibition [9] -3% | response [10] 24.3% | inhibition [11] 0.65% | response [12] 13.1% | binding (% of control) [13] 116% | efflux inhibition (fraction of control) [14] 0.19 | inhibition [15] 9% | differentiation response [16] -0.82%

N=C(N)c1ccc(OCCCCCOc2ccc(C(=N)N)cc2)cc1
inactive: percent of DMSO control GFP [1] 107% | GFP response vs DMSO [2] 105% | percent response of DMSO control [3] 96.5% | GFP response vs DMSO [4] 110% | GFP response, % of DMSO [5] 99.6% | inhibition [7] -7.79% | superoxide response (% of plate) [8] 98% | aptamer binding inhibition [9] -23% | response [10] 20.7% | inhibition [11] -15.3% | response [12] -1.89% | binding (% of control) [13] 112% | efflux inhibition (fraction of control) [14] 0.285 | inhibition [15] 9% | differentiation response [16] 8.59%
53.8%: double positive events [6]

O=c1n(CCCN2CCN(c3cccc(Cl)c3)CC2)nc2ccccn12
inactive: percent of DMSO control GFP [1] 91.5% | GFP response vs DMSO [2] 112% | percent response of DMSO control [3] 106% | GFP response vs DMSO [4] 75.9% | GFP response, % of DMSO [5] 92.4% | inhibition [7] 1.61% | superoxide response (% of plate) [8] 102% | aptamer binding inhibition [9] 2% | response [10] 2.3% | inhibition [11] -2.13% | response [12] 1.41% | binding (% of control) [13] 102% | efflux inhibition (fraction of control) [14] -0.2 | inhibition [15] 11% | differentiation response [16] 5.73%
69.6%: double positive events [6]

COc1cc2c(cc1OC)C(Cc1ccc(O)cc1)N(C)CC2 (centres undefined)
56%: double positive events [6]
inactive: percent of DMSO control GFP [1] 99% | GFP response vs DMSO [2] 127% | percent response of DMSO control [3] 108% | GFP response vs DMSO [4] 80.9% | vesicle binding response [6] 289% | inhibition [7] 8.4% | superoxide response (% of plate) [8] 104% | aptamer binding inhibition [9] 4% | response [10] -6.53% | inhibition [11] 2.93% | response [12] 0.76% | binding (% of control) [13] 108% | efflux inhibition (fraction of control) [14] 0.27 | inhibition [15] 8% | differentiation response [16] 2.46%

Clc1ccc(Cn2c(CN3CCCC3)nc3ccccc32)cc1
inactive: percent of DMSO control GFP [1] 100% | GFP response vs DMSO [2] 104% | percent response of DMSO control [3] 107% | GFP response vs DMSO [4] 100% | GFP response, % of DMSO [5] 102% | vesicle binding response [6] 98% | superoxide response (% of plate) [8] 105% | aptamer binding inhibition [9] -1% | inhibition [11] 1.97% | response [12] -2.91% | binding (% of control) [13] 102% | efflux inhibition (fraction of control) [14] -0.43 | inhibition [15] 4% | differentiation response [16] -22.8%
56.4%: double positive events [6]
